# Assay results from PubChem BioAssay (NCI).
# About 79,000 compounds went through this panel and 15% of them were active in at least one assay; those are over-represented in the sample as a whole. Activity calls are given as the source filed them. Rule as the data show it: active = growth inhibition above about 70%; inactive = the rest.
# Test: NCI Yeast Anticancer Drug Screen. Data for the bub3 strain (AID 167)
# Settings: S. cerevisiae bub3 mutant strain, at 50.0 µM, stronger effect = higher value
# How it was run: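 Mutant yeast screening strain plus compound; vehicle-treated cultures serve as the 0% inhibition reference.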
row,Structure (SMILES),growth inhibition
1,CNC1C(=O)C(C)C(O)(C(CC(C)C(O)/C=C/C=C/CNC(=O)C(C)(C)C(O)\C(C)=C/C=C\C=C\Cc2cnc(C)o2)OC)C12C(=O)OC2COC (configuration not stated) (tested in a mixture with another compound),12.9% (inactive)
2,C=CCNC(=O)C(=O)NCC=C,-8.25% (inactive)
3,O=C(Nc1ccccc1Cl)Nc1ccccc1Br,6.8% (inactive)
4,CS(=O)(=O)Oc1ncc(Cl)cc1Cl,1.35% (inactive)
5,O=[N+]([O-])c1ccc(OCCCCCBr)c(Cl)c1,66.2% (inactive)
6,COc1ccc(N/N=C2\CCOc3ccc(C)cc3C2=O)cc1,52% (inactive)
7,Cc1ccc(S(=O)(=O)Oc2nc3nc4ccccc4nc3nc2OS(=O)(=O)c2ccc(C)cc2)cc1,3.5% (inactive)
8,COc1ccn(C2OCCC(OC(C)=O)C2O)c(=O)n1 (configuration not stated),0.4% (inactive)
9,Cc1ccc(O)c(O)c1,-20.3% (inactive)
10,CCc1ccc2[nH]nc(CCC(=O)O)c(=O)c2c1,-23.2% (inactive)
11,O=C1Nc2ccccc2C2=C3CCCCC3=NNC12 (configuration not stated),97.5% (active)
12,O=Cc1cccc(OC(=O)Nc2ccccc2)c1,17.1% (inactive)
13,CCCN=C(C(C)=O)N(C)C,24.2% (inactive)
14,CC1SC2(C(=O)Nc3ccccc32)N(c2ccc(Cl)cc2)C1=O (configuration not stated),60.5% (inactive)
15,CC(C)C1CCC(C)(C=O)C1 (configuration not stated),-5.75% (inactive)
16,Cc1cc2nc3n(c2cc1C)C(=O)c1cc2ccccc2cc1-3,-10.4% (inactive)
17,CC1=CC(C)(C)NC(=S)N1CCO,1.15% (inactive)
